Measured values from PubChem BioAssay (NCATS).
Inconclusive results are not listed. Calls of active or inactive are those of the source. Calls come from the whole dose curve; as a rule, active = well fitted curve in the direction sought with a large enough effect; inconclusive = small, poorly fitted or top-dose-only effect, or another doubt; inactive = no such curve, though single readings can be large; an effect the other way counts as inactive or inconclusive.

Key:
[1] = qHTS of pediatric cancer cell lines to identify multiple opportunities for drug repurposing: Primary screen for TC32 cells (AID 1347089); note: nearly all actives have a fitted effect of over 60% in size
How it was run: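 qHTS, TC32, 48 h drug treatment, CellTiter-Glo luminescence as a proxy for metabolically active cells; primary top concentration 46 µM (MIPE 11-pt, NPC 8-pt); confirmatory 11-pt.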

[2] = qHTS of pediatric cancer cell lines to identify multiple opportunities for drug repurposing: Primary screen for DAOY cells (AID 1347090); note: nearly all actives have a fitted effect of over 55% in size
How it was run: (§1)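 Eight- or eleven-point concentration series, 48 h treatment at 37 degrees C in growth media; readout CellTiter-Glo luminescence. Potency and efficacy were taken from the concentration-response curves.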

[3] = qHTS of pediatric cancer cell lines to identify multiple opportunities for drug repurposing: Primary screen for SJ-GBM2 cells (AID 1347091)
How it was run: as §1

[4] = qHTS of pediatric cancer cell lines to identify multiple opportunities for drug repurposing: Primary screen for A673 cells (AID 1347092); note: nearly all actives have a fitted effect of over 45% in size
How it was run: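 Luminescence from CellTiter-Glo, taken after 15 min at room temperature, served as the proxy for metabolically active cells following 48 h treatment. Both potency and efficacy were taken from curves fitted to the titration data.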

[5] = qHTS of pediatric cancer cell lines to identify multiple opportunities for drug repurposing: Primary screen for SK-N-MC cells (AID 1347093)
How it was run: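 Metabolically active cells were quantified by ATP-dependent luminescence (CellTiter-Glo, 15 min at room temperature) following 48 h treatment. Cells had been plated at 500-1,000 per well and settled for 5 h beforehand.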

[6] = qHTS of pediatric cancer cell lines to identify multiple opportunities for drug repurposing: Primary screen for BT-37 cells (AID 1347094)
How it was run: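 Cells seeded at 500-1,000 cells/well in growth media, rested 5 hours at 37 degrees C, 5% CO2, then dosed; MIPE compounds at 11-point (from 0.78 nM) and NPC at 8-point (from 0.59 nM) final concentrations. Viability by CellTiter-Glo luminescence after 48 hours.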

Measured: Potency
Potency is the fitted concentration of half-maximal effect.

Oc1cccc2[nH]ccc12
inactive: all assays above

CCCCOCCOC(=O)c1cccnc1
inactive: all assays above

CN(C)CCN(Cc1ccsc1)c1ccccn1
inactive: all assays above

O=C(OCC1(COC(=O)c2cccnc2)CCCC(COC(=O)c2cccnc2)(COC(=O)c2cccnc2)C1O)c1cccnc1
inactive: all assays above

CC(CCc1ccc2c(c1)OCO2)NN (stereo unspecified)
inactive: all assays above

Cc1ccc(/C=N/n2c(-c3ccccc3)csc2=S)cc1
inactive: all assays above

CNC[C@H](O)[C@@H](O)[C@H](O)[C@H](O)CO
inactive: all assays above

Cc1ccc2c(Cl)cc(Cl)c(O)c2n1
inactive: all assays above

COCCc1ccccn1
inactive: all assays above

CCCCCN(CCCOC)C(=O)C(CCC(=O)O)NC(=O)c1ccc(Cl)c(Cl)c1 (stereo unspecified)
inactive: all assays above

COc1cc(S(N)(=O)=O)cc(C(=O)O)c1OC
inactive: all assays above

CC(C)OP(=O)(CP(=O)(OC(C)C)OC(C)C)OC(C)C
inactive: all assays above

OC1(c2ccc(Cl)cc2)CCNCC1
inactive: all assays above

CC(=O)OC[C@H]1O[C@@H](OC(C)=O)[C@H](OC(C)=O)[C@@H]1OC(C)=O
inactive: all assays above

NC(=O)NS(=O)(=O)c1ccc(Cl)cc1
inactive: all assays above

CC(C)NCCCC1(C(N)=O)c2ccccc2-c2ccccc21
inactive: all assays above

CCN(CC)CC(=O)OCC(=O)[C@@]1(O)CC[C@H]2[C@@H]3CCC4=CC(=O)CC[C@]4(C)[C@H]3[C@@H](O)C[C@@]21C
inactive: all assays above

Cn1cc(S(C)=O)c(=O)c2ccc(F)cc21 (stereo unspecified)
inactive: all assays above

Cc1nc(N)nc(N)c1-c1ccc(Cl)c(Cl)c1
active: [1] 470 nM | [2] 841 nM | [3] 299 nM | [4] 1.06 µM | [5] 33.5 nM | [6] 550 nM

CC(=O)Nc1ccc(S(=O)(=O)Nc2cc(C)on2)cc1
inactive: all assays above

Cc1ccc(O)cc1
inactive: all assays above

CSc1ccc(/C=C2/C(C)=C(CC(=O)O)c3cc(F)ccc32)cc1
inactive: all assays above

O=C(Oc1ccccc1)c1cccc(C(=O)Oc2ccccc2)c1
inactive: all assays above

CCc1cc(S(=O)(=O)O)c2cc(C(C)C)cccc1-2
inactive: all assays above

CC(=O)c1ccc(O)c(C(N)=O)c1
inactive: all assays above

N#CSCC(=O)O
inactive: all assays above

COc1cc(C=O)ccc1O
inactive: all assays above

CN1C(CSCC(F)(F)F)Nc2cc(Cl)c(S(N)(=O)=O)cc2S1(=O)=O (stereo unspecified)
inactive: all assays above

CCCCCCn1c(=O)c2c(ncn2C)n(C)c1=O
inactive: all assays above

C1=CC2C3C=CC(C3)C2C1 (stereo unspecified)
inactive: all assays above

O=c1[nH]c(=O)n([C@H]2O[C@H](CO)[C@@H](O)[C@@H]2O)cc1/C=C\Br
inactive: all assays above
